Experimental data: ChEMBL document CHEMBL3988442, “University of Dundee, Small-Polar-MMV Screening Library” (2021)
Out of some 69,000 compounds screened, about 950 (1.4%) showed an effect of 50% or more. This is one part of a sample in which strong results are shown more often than they occur.

test system: Mycobacterium tuberculosis; assay: Cornell M. t heat shock assay; assay type: functional, organism-based; parameters: dose or concentration left out as unconfirmed; further: in the data most compounds retested in dose-response had high values

Row | Structure (SMILES) | Percent Effect [%]
1 | Cc1[nH]c2ccc(Cl)cc2c1CCNc1ncnc2c1CCNC2 | 96.99
2 | CN(C)CCCNC(=O)c1ccc(N(C)S(C)(=O)=O)cc1Cl | 4.922
3 | CC(C)OCc1ncn2c1CN(Cc1ccc(F)cc1)CCC2.O=C(O)C(F)(F)F | -13.8
4 | COc1ccc2nnc(C(=O)NCC3CCCC3)nc2c1 | 44.72
5 | CCCN1CCC2(CC1)CN(C(=O)c1cccnc1)c1ccc(F)cc12.O=C(O)C(F)(F)F.O=C(O)C(F)(F)F | 1.02
6 | c1csc(-c2noc(CNCCn3cccn3)n2)c1 | -3.991
7 | CC(=O)N1C[C@@H]2CC[C@H](C1)N(S(=O)(=O)c1ccc(F)cc1Cl)C2 | 10.85
8 | COCC(=O)NC[C@H]1CC[C@H](c2ccnc3ncnn32)CC1 | 20.19
9 | O=C(O)C(F)(F)F.O=C(O)C(F)(F)F.c1cncc(N2CCOCC3(CCCN(Cc4cccs4)C3)C2)c1 (stereo unspecified) | -22.26
10 | CN1CCCCC1c1ncc2c(n1)CCN(CCCc1ccccc1)C2 (stereo unspecified) | 101.2
11 | CCc1noc(CNCC2CCCN2c2cccnn2)n1 (stereo unspecified) | 11.99
12 | O=S(=O)(C/C=C/c1ccccc1)Cc1nc(C2CC2)no1 | 19.84
13 | CC(=O)CN1CC2(CCNCC2)COc2ccccc2S1(=O)=O.O=C(O)C(F)(F)F | -27.15
14 | Cn1cccc1C(=O)N1CCO[C@@H]2CN(Cc3nccs3)C[C@@H]2C1.O=C(O)C(F)(F)F | -1.358
15 | Cc1cc2n(n1)CCN(c1nc(N(C)C)nc3c1CCNC3)C2 | 7.698
16 | O=C(NC1CCS(=O)(=O)C1)c1cn(C2CC2)c(=O)c2ccccc12 (stereo unspecified) | 62.62
17 | CC(C)C(C)NC(=O)c1ncn2c1CN(C)S(=O)(=O)c1ccccc1-2.O=C(O)C(F)(F)F (stereo unspecified) | -5.107
18 | Cc1noc(C)c1C(=O)N1Cc2ncn(C)c2C(COCC(C)C)C1.O=C(O)C(F)(F)F (stereo unspecified) | 10.61
19 | Cn1ccc(C(=O)N2CCOC3(COCCN(CC4CC4)C3)C2)n1.O=C(O)C(F)(F)F (stereo unspecified) | 32.82
20 | Cc1ccsc1C(=O)N1C[C@@H]2CN(Cc3ccoc3)CCO[C@@H]2C1.O=C(O)C(F)(F)F | -4.487
21 | O=S(=O)(Cc1nc(C2CC2)no1)c1cc(F)ccc1F | 12.65

Row | Structure (SMILES) | Percent Effect [%]
22 | Fc1ccc(F)c(CN2CCC(c3cnccn3)CC2)c1 | -4.596
23 | COc1ccc(-c2nc(CN3CCCC(OC)C3)c(C)o2)c(F)c1 (stereo unspecified) | 93.73
24 | Cc1nn(CC(=O)Nc2ccc(F)cc2)c(N)c1C#N | 51.75
25 | CN1CCC2(CC1)CC(NC(=O)c1csnn1)c1ccccc1O2.O=C(O)C(F)(F)F (stereo unspecified) | 76.95
26 | O=C(O)C(F)(F)F.O=C1CC[C@H]2[C@H](CCN2c2ncccn2)N1c1ccccc1 | 21.09
27 | O=C(O)C(F)(F)F.O=C(O)C(F)(F)F.c1cncc(OC[C@@H]2CC[C@H]3[C@H](CCN3Cc3cccs3)O2)c1 | -169
28 | Cc1cc(Nc2cnccn2)cc(C2CCCN2)n1 (stereo unspecified) | -16.58
29 | N#Cc1cccc(CN2CC[C@@H]3[C@@H]2CC(=O)N3Cc2ccncc2)c1.O=C(O)C(F)(F)F.O=C(O)C(F)(F)F | 1.363
30 | Cc1cnn(CC(C)NCc2csc(-c3cccs3)n2)c1 (stereo unspecified) | 37.01
31 | Cc1ccccc1NC(=O)c1cncc(C2CCNCC2)n1.Cl | 27.66
32 | Cn1cc(C[C@H]2[C@H](N3CCOCC3)CCN2C(=O)c2ccco2)cn1.O=C(O)C(F)(F)F | 6.591
33 | CCO[C@@H]1CC[C@H]2[C@H]1OCCN2CC1CCC1.O=C(O)C(F)(F)F | -27.51
34 | O=C(O)C(F)(F)F.O=C(c1ccco1)N1CCCC12CCN(c1ncccn1)CC2 | -4.902
35 | Cc1nc(NC(=O)CCc2c(C)nc3cc(O)nn3c2C)sc1C | 27.32
36 | COc1cc(C(=O)N(C)C)ccc1NC(=O)c1ccsc1 | -21.05
37 | Cc1cccnc1CN1CCOC(Cc2cccc3ccccc23)C1 (stereo unspecified) | 106.2
38 | CCCc1nnc(N[C@H](C)c2ccc(OC)cc2)o1 | 32.03
39 | CCN(Cc1noc(C)n1)C(=O)CCn1c(C)cc2ccccc21 | 72.72
40 | Cc1ccc(CN2Cc3ccccc3O[C@]3(CC[C@H](CO)CC3)C2)o1.Cl | -44.64
41 | Cc1ccc(CN(CCCn2ccnc2)Cc2c[nH]cn2)s1.O=C(O)CC(O)(CC(=O)O)C(=O)O | -3.628
42 | O=C(O)C(F)(F)F.c1ccc(N2CCOC3(CCCN(c4ncccn4)C3)C2)nc1 (stereo unspecified) | 36.25

Row | Structure (SMILES) | Percent Effect [%]
43 | Cc1nc(CN2CCc3ncnc(C)c3CC2)cs1.O=C(O)C(F)(F)F | 2.444
44 | O=C(O)C(F)(F)F.O=C(O)C(F)(F)F.O=C(O)c1c(-c2cccnc2)ncc2c1CCN(Cc1cccnc1)C2 | -14.58
45 | Cl.O=C(Cn1c(-c2ccco2)cc2cccnc21)N1CCCC1 | 2.747
46 | CCN1CCC(=O)N(C)Cc2cc(F)ccc21 | 13.57
47 | Cc1nc(C)n(CC2CCCN2Cc2cn3ccccc3n2)n1 (stereo unspecified) | -6.655
48 | Cc1ccc(CNCc2c[nH]nc2C(C)(C)C)c(OC2CCOC2)c1 (stereo unspecified) | 18.1
49 | Cc1cnn(CC2CCCN2CC(=O)Nc2nccs2)c1 (stereo unspecified) | 102.3
50 | Cc1nc2sccn2c1CN(CCCN(C)C)Cc1ccccn1.O=C(O)CC(O)(CC(=O)O)C(=O)O | -0.915
51 | O=C1CN(Cc2nnc(-c3ccc(Br)o3)o2)CCN1 | 51.83
52 | Cc1cnn(CC2CN(Cc3nc(-c4ccsc4)no3)CCO2)c1 (stereo unspecified) | 77.9
53 | O=C(N1CCOCC1)N1C(CN2CCOCC2)[C@]2(O)CC[C@H]1CC2 (stereo partly specified) | 2.205
54 | CC(=O)N1CCc2c(nc(N(C)C)nc2NCc2cccs2)C1 | -2.548
55 | Cc1csc(CN(C)c2cc(C)nc3c(C)c(C)nn23)n1 | 96.63
56 | CC(C)c1noc(CS(=O)(=O)CC(=O)NCCOc2ccccc2)n1 | 41.58
57 | CN(Cc1ccco1)[C@@H]1CN(Cc2ccco2)[C@@H]2CCCO[C@H]12.O=C(O)C(F)(F)F.O=C(O)C(F)(F)F | 13.61
58 | Cc1cccc(CN2C[C@@H]3COC[C@]3(CNC(=O)C3CC3)C2)c1.O=C(O)C(F)(F)F | 2.9
59 | O=C(NCC1CCOCC1)[C@H]1C[C@@H]2CCN(Cc3ccccc3)C[C@H]2O1.O=C(O)C(F)(F)F | -21.55
60 | Cc1ccc(C(=O)Nc2cn[nH]c2)cc1F | -0.1311
61 | COc1nc2c(cc1C(=O)N(C)Cc1[nH]nc3c1CCC3)CCC2 | 0.3103
